This experiment is described as follows: qHTS Multiplex Assay to Identify Dual Action Probes in a Cell Model of Huntington: Cytoprotection confirmation (ATP). The method, boiled down: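 Cell survival measured by luminescent ATP content (ATPlite) in tebufenozide-induced (100 nM) PC12 HTTQ103-GFP cells treated with compounds, in phenol red-free DMEM with equine and calf serum.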

Inconclusive results are not listed. Entries that show only a call come without a potency. Active and inactive are the calls of the source. Calls come from the whole dose curve; as a rule, active = well fitted activation curve with a large enough effect; inconclusive = small, poorly fitted or top-dose-only effect; inactive = no such curve, though single readings can be large or run the other way.

Take `CC(=O)c1ccccc1-c1csc2ncnc(Sc3nnnn3C)c12`: the Potency was 31.6 µM (active).

Consider `Cn1nnnc1Sc1ncnc2scc(-c3ccccc3C(F)(F)F)c12`, for which the Potency result is “inactive”.

As for `Cn1nnnc1Sc1ncnc2scc(-c3ccc4ccccc4c3)c12`, the Potency was 12.6 µM (active).

With `Cn1nnnc1Sc1ncnc2scc(-c3ccccc3F)c12`, the Potency result was “inactive”.

On to `CC(C)(C)n1nnnc1C(c1ccc2ncccc2c1)N1CCSCC1` (centres undefined), for which the Potency entry is “inactive”.

Consider `CC(=O)OCC1=C(C(=O)O)N2C(=O)[C@@H](NC(=O)Cc3cccs3)[C@H]2SC1`, for which the Potency result is “inactive”.

Take `CCOC(=O)c1noc(C)c1C(=O)Nc1cccc(F)c1`: the Potency entry is “inactive”.

Consider `C=C(C)C(=O)OCCCCCCOc1ccc(C(=O)O)cc1`, for which the Potency entry was “inactive”.

As for `CCN(CC)CCNc1ccc(CO)c2sc3ccccc3c(=O)c12`, the Potency entry was “inactive”.

Regarding `Cc1nnsc1C(=O)N/N=C/c1ccc2ccccc2c1O`, the Potency result was “inactive”.

Regarding `Cn1nnnc1Sc1ncnc2scc(-c3ccc4c(c3)OCO4)c12`, the Potency is 22.4 µM (active).

As to `Cn1nnnc1Sc1ncnc2scc(-c3cccc(Cl)c3)c12`, the Potency is 14.1 µM (active).

For the compound `COc1c(F)c(F)c(C(=O)Nc2ccc3oc(-c4ccncc4)nc3c2)c(F)c1F`, the Potency entry was “inactive”.

For `CNCCCN1c2ccccc2CCc2ccccc21`, the Potency result was “inactive”.

Take `COc1ccc(C2=Nc3cc(C)ccc3OC2)cc1`: the Potency entry was “inactive”.

As to `CC(C(=O)O)c1ccc(N2Cc3ccccc3C2=O)cc1` (centres undefined), the Potency result was “inactive”.

With `Cc1ccccc1N=C(N)Nc1ccccc1C`, the Potency result is “inactive”.

In the case of `CC(=O)c1cccc(-c2csc3ncnc(Sc4nnnn4C)c23)c1`, the Potency is 10 µM (active).

In the case of `Cn1nnnc1Sc1ncnc2scc(-c3ccccc3C#N)c12`, the Potency is 28.2 µM (active).

As for `Cn1nnnc1Sc1ncnc2scc(-c3ccccc3Br)c12`, the Potency was 35.5 µM (active).

On to `C#CCN(C)CCCOc1ccc(Cl)cc1Cl`, for which the Potency result was “inactive”.

As to `Cc1nnc2n1N=CC=C(c1ccccc1)S2`, the Potency entry is “inactive”.

Turning to `O=C(Nc1ccccc1)C1=C(O)CC(c2ccco2)CC1=Nc1ccccc1` (centres undefined), the Potency result is “inactive”.

Regarding `Cn1nnnc1Sc1ncnc2scc(-c3ccc(Cl)cc3)c12`, the Potency result was “inactive”.
